Assay outcomes as filed in PubChem.
Rows were chosen to be rich in hits. Some 4% of all compounds tested hit in one or more screens of this group.
MITF TRPM1 inh – inhibitors of MITF-dependent TRPM1 promoter reporter, primary screen, cell-based, SK-MEL-5, single point, luciferase. inhibition, % at 12.5 µM. actives 0.83% (n = 330,000). SK-MEL-5 TRPM1 promoter luciferase, 24 h. AID 488899, 2010;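 active = mean inhibition across replicates of 60% or more, whatever share of single replicates reaches that level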
TWEAK-Fn14 inh – inhibitors of TWEAK-Fn14 signaling, primary screen, luciferase reporter cells, uHTS; TWEAK-stimulated Fn14 reporter cells, luciferase luminescence, 8 h; actives 2% (n = 360,000); inhibition, % at 10 µM; in the data active = inhibition above about 50%
LMP1 NFkB inh – EBV LMP1-driven NF-kappaB luciferase reporter inhibitors, primary screen, cell-based, luminescence, single point; LMP1-induced NF-kappaB luciferase reporter cells; inhibition, % at 12.5 µM; actives 0.69% (n = 350,000); AID 504558, 2011; in the data active = inhibition above about 41%;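 also: 0% = neutral control wells and 100% = reference inhibitor control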
Peg3 prom inh – Peg3 promoter-driven luciferase inhibitors, primary screen, cell-based, HeLa, luciferase luminescence | inhibition, % at 20 µM | HeLa PEG-Prom luciferase reporter, overnight | actives 1.7% (n = 360,000);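 active = inhibition of at least 50% at 20 µM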
HIF-2a inh – HIF-2a reporter inhibitors, primary screen, luminescence, 786-0 RCC cells; 786-0 RCC cells HIF-2a reporter, luciferase luminescence, overnight; inhibition, % at 18.8 µM; actives 0.72% (n = 360,000); AID 624352, 2012;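 active = inhibition of the luminescence signal of 40% or more relative to plate controls, in a single-dose primary screen at 18.75 µM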
TROY signal inh – inhibitors of TROY-driven NF-kB signaling, primary screen, Q293 LMP1-TROYcd cells, NF-kB luciferase, uHTS | Q293 LMP1-TROYcd NF-kB luciferase reporter, 4 h | inhibition, % at 10 µM | actives 0.98% (n = 360,000) | AID 1347056, 2019;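 active = compounds whose plate-normalised and pattern-corrected inhibition of the luciferase reporter signal at the single screening dose is 50% or more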
The depositor's hits bear a star; i = inactive; ? = inconclusive; . = no result given.

SMILES	MITF TRPM1 inh	TWEAK-Fn14 inh	LMP1 NFkB inh	Peg3 prom inh	HIF-2a inh	TROY signal inh
O=C1c2ccccc2-c2nnc(-c3ccc(F)cc3)cc21	6	75*	11	-11	-141	-2
Oc1ccc(CNc2ccccc2)c2cccnc12	54	21	-15	29	4	8
O=C(c1ccccc1Cc1ccccc1)N1CCN(S(=O)(=O)c2ccccc2[N+](=O)[O-])CC1	-7	2	-9	13	2	9
CN1CCN(c2ccc(-c3cc(NC=O)c4ncc(-c5ccccc5)n4c3)cc2)CC1	.	22	.	79*	-58	41
C=CC[C@@H](CC(=O)N(CCO)Cc1ccccc1)C(=O)N[C@@H](COC(=O)[C@@H](CC=C)Cc1ccc(F)cc1)Cc1c[nH]c2ccccc12	7	57*	7	43	15	45
Cc1cc(C)cc(NC(=O)CCCCCN2C(=O)[C@@H]3Cc4ccccc4CN3C2=O)c1	0	55*	2	24	-1	-6
Cc1ccc(N2C(=O)N(CC(=O)Nc3cc(F)ccc3C)C(=O)C2C)cc1 (stereo not given)	-2	-5	-2	8	1	1
Cn1c(=O)cc(OCCCC(=O)NCc2ccccn2)c2ccccc21	2	-2	-7	6	-8	-12
COc1ccc2ccccc2c1/C=N/O	9	-6	3	6	6	-4
COc1ccc(C(O)(CCC(C)C)C(CN2CCOCC2)c2ccc(Cl)cc2)cc1 (stereo not given)	15	6	-7	38	4	27
O=C(COC(=O)c1cnccn1)NCc1ccccc1Cl	.	-7	2	12	11	-8
COc1ccc(C(CCNC(C)c2ccccc2)c2ccc(F)cc2)cc1 (stereo not given)	70*	-8	-8	107*	-17	-15
CC(=O)Nc1nc(S(=O)(=O)c2ccc(C)cc2)c(Cl)s1	4	11	4	-10	15	14
CCOc1cc2[nH]c(=O)n(CCCN3CCN(c4ccc(OC)cc4)CC3)c(=O)c2cc1OCC	20	87*	3	15	21	3
CCCCN(C)c1c(C)nc2ccc(C(=O)NCc3ccc4c(c3)OCO4)cn12	.	-3	.	22	9	15
NC(=O)NC(=O)CSc1nc2sc(-c3ccccc3)cc2c(=O)n1-c1ccccc1	-3	58*	10	-6	-26	13
CCNc1nc(NC(C)CC)nc(Oc2ccc(=O)[nH]n2)n1 (stereo not given)	6	87*	9	9	-28	-2
CC(=O)c1c(C)[nH]c(C(=O)OCC(=O)Nc2ccc(Cl)c(S(=O)(=O)N(C)C)c2)c1C	20	54*	10	24	5	22
O=C(/C=C/Nc1ccc(Br)cc1F)c1ccco1	29	63*	39	24	10	18
CC(C)(C)S(=O)N1Cc2cc(=O)n(Cc3ccccc3)c(CCO)c2[C@@H]1CCO (stereo not given in full)	9	-4	3	-1	10	0
CC(=O)Nc1ccc(NC(=O)C(C)OC(=O)CCc2c[nH]c3ccccc23)cc1 (stereo not given)	0	14	-4	5	3	-4
COc1ccc(CCN(/C=C2\Sc3ccccc3C2=O)C(C)=O)cc1OC	.	0	.	14	-5	56*
Cc1ncc(CO)c2c1Oc1nc(-c3ccccc3F)nc(SCC(=O)N(C)c3ccccc3)c1C2	16	47	0	85*	25	46
CCN(CC)C(=S)SSC(=S)N(CC)CC	31	-46	-10	68*	28	10
O=C(NC1CCc2ccccc21)c1cc(COc2cncc(Cl)c2)on1 (stereo not given)	-32	10	-4	-119	-140	-13
SMILES	MITF TRPM1 inh	TWEAK-Fn14 inh	LMP1 NFkB inh	Peg3 prom inh	HIF-2a inh	TROY signal inh
Cc1cc(N2CCN(C)CC2)nc2ccc(NC(=S)N3CCN(c4cccc(Cl)c4)CC3)cc12	15	-9	1	-12	12	-4
CC(C)(C)[C@@H]1CCC(=O)N(CC[C@H](Sc2ccc(Br)cc2)c2ccccc2)CC1	2	9	2	16	-3	21
O=C(Nc1ccc(NC(=O)c2ccccc2F)cn1)c1ccco1	-1	53*	23	-39	-1	23
CC12CCC(=O)C=C1CCC1C2C(O)CC2(C)C(c3csc(N)n3)CCC12 (stereo not given)	8	12	11	3	2	29
O=[N+]([O-])c1ccc(S(=O)(=O)c2cccc(C(F)(F)F)c2)nc1	83*	-3	76*	100*	52*	62*
Cc1c(/C(O)=C2\C(=O)C(=O)N(CCN(C)C)C2c2ccco2)cnn1-c1ccccc1 (stereo not given)	-9	42	14	11	1	4
COC1OC2COC(c3ccccc3)OC2C(OC(C)=O)C1OC(C)=O (stereo not given)	7	22	-8	4	12	-10
Cc1nn(C2CCS(=O)(=O)C2)c(C)c1CN(C)C(=O)c1ccc(F)cc1 (stereo not given)	.	-15	-9	5	9	13
COc1ccc(-c2csc(NC(=O)c3cccc(N4C(=O)CCC4=O)c3)n2)cc1C	-5	1	6	-13	-12	17
CC(C)(C)OC(=O)N1CCC(C(=O)Nc2ccc(C(=O)NCCc3ccccc3)cc2)CC1	-1	54*	-5	-73	-59	4
CCOC(=O)N1CCN(C(=O)c2ccc3c(c2)N(C)C(=O)/C(=C\c2ccc(OCC)c(OC)c2)S3)CC1	15	18	25	53*	14	30
CC1CCN(S(=O)(=O)c2ccc3c(c2)oc(=O)n3CC(=O)NCc2ccc3c(c2)OCO3)CC1	21	-6	5	-1	7	12
CC1(C)OC(=O)C2=C(C[C@@H](CCc3ccccc3)O[C@H]2CCc2cccc(Cl)c2)O1	.	-9	.	.	-7	-17
CC(C)(C)NC(=O)CSc1nc2ccc(NC(=O)CSc3nnnn3Cc3ccccc3)cc2s1	46	73*	3	10	-9	50*
O=C(Nc1cccc(Br)c1)c1ccc(Cl)c(S(=O)(=O)N2CCOCC2)c1	20	77*	6	8	-106	45
CC1=C(C(=O)O)CC(S(=O)(=O)O)C1(C)C (stereo not given)	6	9	4	0	5	5
O=C(Nc1ccc(NC(=O)C2CC2)cn1)c1ccccc1Cl	-35	-41	3	-106	-148	-38
Cc1ccc(NC(=O)CNc2cccc(S(=O)(=O)N3CCOCC3)c2)cc1F	1	5	-4	7	6	6
O=C(NC(NCc1cccnc1)C(Cl)(Cl)Cl)c1cccc2ccccc12 (stereo not given)	2	65*	-6	22	23	-7
COc1ccccc1N(C(C)=O)C1=C(Cl)C(=O)c2ccccc2C1=O	.	24	?	100*	88*	-16
COc1ccc(C(=O)CC(c2ccccc2)C2C(=O)CCCC2=O)cc1 (stereo not given)	-4	-2	-3	-5	-8	-24
COc1ccc2c(c1)c(CC(=O)Nc1nnc(C3CC3)s1)c(C)n2C(=O)c1ccc(Cl)cc1	38	58*	48*	8	-27	53*
